We go through nine compounds from PubChem BioAssay (NCATS).

The structures appear in SMILES notation. Inconclusive results are not listed. A call without a number means that no potency is given here. The source made the active and inactive calls. The call rests on the fitted dose curve; in most records, active means well fitted cell-killing curve with a large enough effect; inconclusive means small, poorly fitted or top-dose-only effect; inactive means no such curve, though single readings can be large or run the other way.
Potency means the concentration at half of the fitted maximal effect.

The nature of this assay: qHTS of pediatric cancer cell lines to identify multiple opportunities for drug repurposing: Primary screen for Rh41 cells (AID 1347108). Further: nearly all actives have a fitted effect of over 70% in size. Particulars: Rh41 rhabdomyosarcoma viability, CellTiter-Glo luminescence, 48 h; series mostly up to 46 µM. Put shortly: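 Plated cells (500-1,000 per well, growth media) were allowed to settle for 5 hours, treated with compound dilutions for 48 hours, then lysed with CellTiter-Glo for 15 min at room temperature before luminescence reading.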
In general terms: In qHTS, concentration-response curves come from the screen itself.
Consider `CN1CCC(CNc2ccc3ncc(-c4cccc(OC(F)(F)F)c4)n3n2)CC1`, for which the Potency is 18.7 µM (active). Turning to `CCCCCCCCCC(=O)N[C@@H](Cc1c[nH]c2ccccc12)C(=O)N[C@H](CC(N)=O)C(=O)N[C@@H](CC(=O)O)C(=O)N[C@@H]1C(=O)NCC(=O)N[C@@H](CCCN)C(=O)N[C@@H](CC(=O)O)C(=O)N[C@H](C)C(=O)N[C@@H](CC(=O)O)C(=O)NCC(=O)N[C@H](CO)C(=O)N[C@@H]([C@@H](C)CC(=O)O)C(=O)N[C@@H](CC(=O)c2ccccc2N)C(=O)O[C@@H]1C`, the Potency entry is “inactive”.

With `CC(O)C1C(=O)N2C(C(=O)O)=C(SC3CNC(C(=O)N(C)C)C3)C(C)C12` (centres undefined), the Potency result was “inactive”. Under `CC(C)(O)CCc1ccc(OCc2cc(-c3cccc(OC(F)F)c3)c3ncccc3c2)cc1` stands “inactive”; under `CC(=O)SC[C@@H](C)C(=O)N1CCC[C@H]1C(=O)N[C@@H](Cc1ccccc1)C(=O)O`, “inactive”; under `CCOc1ccccc1OCCNC(C)Cc1ccc(OC)c(S(N)(=O)=O)c1` (centres undefined), “inactive”. With `C1Cc2[nH]nc(-c3nn[nH]n3)c2C1`, the Potency result was “inactive”.

In the case of `Clc1cccc(-c2nnnn2Cc2cccnc2)c1Cl`, the Potency result is “inactive”. Under `O=C(C=Cc1c(C(=O)O)[nH]c2cc(Cl)cc(Cl)c12)Nc1ccccc1` stands “inactive”.
